In the supplement of paper PMC6555819 one finds PBM binding z-score data, which are given here for 40 sequences.

For the assay, the system named is VDR:RXRa (NR concentration 270 nM, RXRa partner concentration 90 nM). The assay is described as follows: PBM binding z-score (relative to random genomic background probes); higher = stronger binding; sequences stand for … in GC…GCGATTGACAGCGTAGAATGAAGG
Here is the method:
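Protein-binding microarray (Agilent 4x180K custom design, double-stranded 60-nt probes: 5' GC cap, 34-nt variable region, 24-nt constant primer region; full probe sequence given). Purified or IVT nuclear receptor:RXRα heterodimers (3:1 NR:RXRα, mostly 270:90 nM) or homodimers were incubated for 1 h in PBS with 2% milk and no ligand, then detected with Alexa488 antibodies. Fluorescence from o1-orientation probes (~5 replicates averaged) was converted to z-scores against 500 random hg19 background probes. Variable regions are seed direct-repeat (DR0–DR5) sites, all their single-nucleotide variants and half-site ablations.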
TCATATAGGTAAATGCTAGGTGAATGTCCGATCT had a PBM binding z-score of 0.74. In the case of AATACAGGGCCACTAGGCCAGAGTAGGTACGAAT, the PBM binding z-score was -0.225. On to CCTCGGAGGACAACAGGAGGTCAGAACTGCCAGA, for which the PBM binding z-score stood at 1.67. Consider CCTTAAGGGTCACTCCAGGTTATAGCATCGGAGT, for which the PBM binding z-score was 5.13. In turn, AGAATGAGTTTATTAAGATCAGGGAATTGCGGTC showed a PBM binding z-score of 2.08.

As to CGAACTCGGTCAGAACAGGACAGTGAAGGATGAT, the PBM binding z-score is -0.191.

Consider ACTATTAGATGAGACGAGGGCAACCGATAGGTTG, for which the PBM binding z-score is 0.421. In turn, ACTAGTTGGTCAGCTGAGGTCATACACAATTCGG showed a PBM binding z-score of 4.73. Regarding AGAAGGAGGTTATACGTAGATCAGGGAAGAAAGT, the PBM binding z-score was 0.711. Sequence CAAACAAGGTCAAGGTCAAAGTCGGTTTGTGCCA displayed a PBM binding z-score of 6.23. Turning to CCTCGGAGGAGAACAGGAGGTCAGAGCTGCCAGA, the PBM binding z-score turned out to be 1.29. Take GCTCGGAGGACGAGGTCAGAGCTTTGTCCGTAGA: the PBM binding z-score is 2.2.

Sequence TGTCAAAGTTCAGAGGTAACGTAAGTATCCACAC returned a PBM binding z-score of 3.36. In turn, GCAGACAGGTGAAACGCAGGTAACTCAAGGTGGC gave a PBM binding z-score of -0.431.

ATCTCTAGGTAACAAGTTCAGTGGAAGAGAGGAC had a PBM binding z-score of 2. For the sequence TAGCCTAGGTCATGCGGGCAAGTATAGTGTCGGC, the PBM binding z-score was found to be 2.21. CTACCAAGGTGAACAAGCTCGTTGATTACTATTC displayed a PBM binding z-score of 0.121. Take GCAGACAGGTGCAACGCAGGTAACTCAGGGTGGC: the PBM binding z-score was -0.467.

In the case of CCGACTGGGGCAGAAAGGTTACCATCCCATCCGG, the PBM binding z-score amounted to 0.789.

In the case of TCATATAGTTAATACAGGTGAAAGTCGGCATCTA, the PBM binding z-score was 1.26. On to CCGACTGGGGTAGAAAGGTTACCATACCATCCGG, for which the PBM binding z-score stood at 0.692. Sequence GCGACGGGGGCAAAGCAGGTTACCATAAGGTTGG came in with a PBM binding z-score of 3.84. The value for TCTTGTAGATGAACAGGAGGTTAAGAAAGATCGA was 0.644; that for ACTATTAGTTGAGACGAGGGCAACCTATAGGTTG was 0.781; that for ATATGTAGGTTAGCTGGGGTCATTCAGACTAGGC was 6.27. AGAATGAGGTTACCAAAAATCAGGGAAACGCTTG yielded a PBM binding z-score of 1.03. As for ATATGTAGGTTAGCTGTGGTCATTCAGACTAGGC, the PBM binding z-score is 0.859. Sequence ACTATTAGTTGAGACGAGGGCGACCGATAGGTTG registered a PBM binding z-score of 0.133. On to CAAACTAGGTCAAGGTAAAAGTCGGTTTGTGCCA, for which the PBM binding z-score was determined as 1.79. In the case of CCTACTGGGCCCTTCAGAGGTCATTGATCATATG, the PBM binding z-score was determined as 3.41. CCTAATGGGCCACGAAAGGTCATTGATTCAGTGA showed a PBM binding z-score of 4.33. The sequence GCTAGTTGGCCAGTAAAAGGTCACACACCGGTCG came in with a PBM binding z-score of 3.73. The result for GCTGCTAGGTCAACTGATGGTCCGCTAAAGCTCG reads 1.31; that for TAGCCTAGATCATGCGGGCCAGTATAGTGTCGGC, -1.11. AGTCAAAGTTCAGGACGATGTAACGTAAAGCACG returned a PBM binding z-score of 2.56. Regarding TCTTGTAGATCAAGCAGGTTTAGAAAGCCTGAGT, the PBM binding z-score is 0.444.

Consider TCACATAGGTAAAAGGTGAAAGTCGGTGTGGTAA, for which the PBM binding z-score turned out to be 1.8.

TCTGCTAGGTGAACGATGGTCAGCTAATCTGCTA displayed a PBM binding z-score of -0.621. Sequence ATATGTAGGTTAAGGGTCTTTCAGGTTGGTTCGC came in with a PBM binding z-score of 1.79. Consider TCTTGTAGATGAATAGAGGTTAAGAAAGTGCGCT, for which the PBM binding z-score was 1.94.
